Common to all, as to design: species or system human, MV4-11 + K-562 + COLO205 + SK-N-BE2 + OVCAR-8
The subject of experiment [1] is ARAF. The following applies: read-out: apparent Kd; compound concentrations: 100 nM and 1000 nM (sheet 'Samples'), CATDS: 5.7058151547421603E-2; n = 1.
Experiment [2] has as its system AURKB. The following applies: read-out: apparent Kd; compound concentrations: 100 nM and 1000 nM (sheet 'Samples'), CATDS: 7.6313270646160003E-2; n = 1.
Experiment [3] concerns CDK10. Conditions: read-out: apparent Kd; compound concentrations: 100 nM and 1000 nM (sheet 'Samples'), CATDS: 4.7356603246951401E-2; n = 1.
For experiment [4], the system named is EIF2AK1. Conditions: read-out: apparent Kd; compound concentrations: 100 nM and 1000 nM (sheet 'Samples'), CATDS: 9.9444074650609393E-2; n = 1.
The test system of experiment [5] is FN3K. The following applies: read-out: apparent Kd; compound concentrations: 100 nM and 1000 nM (sheet 'Samples'), CATDS: 5.2169605073521003E-2; n = 1.
For experiment [6], the system named is ICK. Conditions: read-out: apparent Kd, n = 1.
Experiment [7] has as its system LATS1. Conditions: read-out: apparent Kd; compound concentrations: 100 nM and 1000 nM (sheet 'Samples'), CATDS: 4.4770495584516998E-2; n = 1.
For experiment [8], the system named is MAP2K5. Conditions: read-out: apparent Kd; compound concentrations: 100 nM and 1000 nM (sheet 'Samples'), CATDS: 0.11655274425704; n = 1.
The subject of experiment [9] is MAP3K2. Conditions: read-out: apparent Kd; compound concentrations: 100 nM and 1000 nM (sheet 'Samples'), CATDS: 4.6082371307615597E-2; n = 1.
The subject of experiment [10] is MAP3K4. Conditions: read-out: apparent Kd; compound concentrations: 100 nM and 1000 nM (sheet 'Samples'), CATDS: 4.8228704879059399E-2; n = 1.
The subject of experiment [11] is MAP4K1. Conditions: read-out: apparent Kd; compound concentrations: 100 nM and 1000 nM (sheet 'Samples'), CATDS: 4.8558197444370697E-2; n = 1.
The test system of experiment [12] is MAP4K2. The following applies: read-out: apparent Kd; compound concentrations: 100 nM and 1000 nM (sheet 'Samples'), CATDS: 5.6009475369740498E-2; n = 1.
Experiment [13] relates to MAP4K3. Conditions: read-out: apparent Kd; compound concentrations: 100 nM and 1000 nM (sheet 'Samples'), CATDS: 7.0202424980237099E-2; n = 1.
Experiment [14] deals with NEK1. The following applies: read-out: apparent Kd; compound concentrations: 100 nM and 1000 nM (sheet 'Samples'), CATDS: 8.0496381389801502E-2; n = 1.
Experiment [15] deals with NEK2. The following applies: read-out: apparent Kd; compound concentrations: 100 nM and 1000 nM (sheet 'Samples'), CATDS: 4.3015896259207202E-2; n = 1.
Experiment [16] relates to PKMYT1. The following applies: read-out: apparent Kd; compound concentrations: 100 nM and 1000 nM (sheet 'Samples'), CATDS: 4.44842965705885E-2; n = 1.
For experiment [17], the system named is PTK6. Conditions: read-out: apparent Kd; compound concentrations: 100 nM and 1000 nM (sheet 'Samples'), CATDS: 5.5693628002095402E-2; n = 1.
The test system of experiment [18] is RAF1. Conditions: read-out: apparent Kd; compound concentrations: 100 nM and 1000 nM (sheet 'Samples'), CATDS: 4.9993718202349699E-2; n = 1.
In experiment [19] the test system is AKT2. Conditions: read-out: apparent Kd; compound concentrations: 100 nM and 1000 nM (sheet 'Samples'), CATDS: 0.161552341020717; n = 1.
For experiment [20], the system named is CDK6. The following applies: read-out: apparent Kd, n = 1.
In experiment [21] the test system is MAP3K6. Conditions: read-out: apparent Kd; compound concentrations: 100 nM and 1000 nM (sheet 'Samples'), CATDS: 0.18139897534285501; n = 1.
In experiment [22] the test system is PIK3CA. The following applies: read-out: apparent Kd; compound concentrations: 100 nM and 1000 nM (sheet 'Samples'), CATDS: 0.92567597438095595; n = 1.
Experiment [23] deals with TESK1. The following applies: read-out: apparent Kd; compound concentrations: 100 nM and 1000 nM (sheet 'Samples'), CATDS: 0.16638994062749099; n = 1.
Experiment [24] has as its system AKT3. Conditions: read-out: apparent Kd; compound concentrations:100 nM and 1000 nM (sheet 'Samples'); n = 1.
Experiment [25] has as its system CDK16. The following applies: read-out: apparent Kd; compound concentrations:100 nM and 1000 nM (sheet 'Samples'); n = 1.
Experiment [26] concerns CDK17. The following applies: read-out: apparent Kd; compound concentrations:100 nM and 1000 nM (sheet 'Samples'); n = 1.
Experiment [27] relates to CDK9. The following applies: read-out: apparent Kd; compound concentrations:100 nM and 1000 nM (sheet 'Samples'); n = 1.
The test system of experiment [28] is CDKL5. Conditions: read-out: apparent Kd; compound concentrations:100 nM and 1000 nM (sheet 'Samples'); n = 1.
The subject of experiment [29] is GSK3A. The following applies: read-out: apparent Kd; compound concentrations:100 nM and 1000 nM (sheet 'Samples'); n = 1.
The subject of experiment [30] is GSK3B. The following applies: read-out: apparent Kd; compound concentrations:100 nM and 1000 nM (sheet 'Samples'); n = 1.
Experiment [31] has as its system PIM2. The following applies: read-out: apparent Kd; compound concentrations:100 nM and 1000 nM (sheet 'Samples'); n = 1.
In experiment [32] the test system is RIOK2. Conditions: read-out: apparent Kd; compound concentrations:100 nM and 1000 nM (sheet 'Samples'); n = 1.
Where [33] appears, read: compound concentrations:100 nM and 1000 nM (sheet 'Samples').

Where two headings read alike, the source gives them in different places.

Turning to `Cc1ccccc1CC(=O)N1CCc2cc(-c3cn(C)c4ncnc(N)c34)ccc21` [GSK2603346A], the potency estimated from few doses in experiment [1] was 942 nM; in [2], 547 nM; in [3] it was 1450 nM; in experiment [4], 360 nM; in experiment [5], 1140 nM; in experiment [6] (compound concentrations: 100 nM and 1000 nM (sheet 'Samples'), CATDS: 4.7896181585756002E-2), 1410 nM. Further, the potency estimated from few doses in experiment [7] was 1680 nM; in experiment [8], 287 nM; in experiment [9], 1550 nM; in experiment [10], 1380 nM; in experiment [11] it was 1360 nM; in [12], 979 nM. Also, the potency estimated from few doses in experiment [13] was 632 nM; in experiment [14], 501 nM; in experiment [15], 1890 nM; in experiment [16], 1710 nM; in experiment [17] it was 991 nM; in experiment [18], 1260 nM.
In the case of `CC(C)(C)c1ccc(C(=O)Nc2cn3cc(-c4cccnc4)ccc3n2)cc1` [TPKI-58], the potency estimated from few doses in experiment [19] is 1950 nM; in experiment [20] (compound concentrations: 100 nM and 1000 nM (sheet 'Samples'), CATDS: 0.161106478670141), 1970 nM; in experiment [21], 1390 nM; in experiment [22], 17.7 nM; in experiment [23] it was 1790 nM.
Regarding `CN1CCC(C(=O)Nc2n[nH]c3nc(-c4ccc(O)cc4)c(Br)cc23)CC1` [SB-732881], the potency estimated from few doses in experiment [24] was 1640 nM; in [25] it was 565 nM; in experiment [26] it was 914 nM; in [20] (setting [33]) it was 1480 nM; in [27], 400 nM; in [28], 852 nM. Moreover, the potency estimated from few doses in [29] is 3.34 nM; in experiment [30], 10.4 nM; in experiment [6] (setting [33]), 1230 nM; in [31] it was 1660 nM; in [32] it was 2210 nM.

These data come from paper PMC11062922 (Nature Chemical Biology, 2023).
